Laboratory results: publication PMC4081100, “A DNA-binding-site landscape and regulatory network analysis for NAC transcription factors in Arabidopsis thaliana”

Molecular target: T1, GST-ANAC092(1-176) (Arabidopsis thaliana, UniProt Q9FKA0 1-176)
T1 sequence: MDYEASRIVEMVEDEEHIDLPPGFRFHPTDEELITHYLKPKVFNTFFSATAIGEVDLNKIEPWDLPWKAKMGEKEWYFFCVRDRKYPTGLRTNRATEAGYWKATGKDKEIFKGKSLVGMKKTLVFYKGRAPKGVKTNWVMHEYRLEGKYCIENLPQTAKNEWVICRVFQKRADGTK
Assay: universal protein binding microarray (PBM); transcription factors of Arabidopsis thaliana; high values mean tight binding
Conditions: protein: recombinant; tags: GST; chain copies: 2; dsDNA, one strand shown
Summary of the method: (§1)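 Each value is a normalised enrichment score (E-score) describing binding. The GST-tagged proteins, NAC-domain, full-length or DNA-binding-domain, were induced in cells (zinc-finger proteins with zinc acetate added) and purified on glutathione–Sepharose 4B. They were applied at 200 to 500 nM final, in duplicate, to double-stranded custom all-10-mer Agilent 4 × 180K arrays, and gapped and ungapped 8-mers were scored.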

| Sequence | binding signal [E-score] |
| --- | --- |
| TAAAGCAA | 0.138 |
| TGCACGCA | 0.419 |
| CGACACGC | 0.316 |
| TACACGTA | 0.382 |
| ATGGCGTG | 0.443 |
| ACGTCACC | 0.452 |
| AAGCAACA | 0.387 |
| ACGTTAAC | 0.421 |
| ATACACGC | 0.39 |
| GACGTGTA | 0.409 |
| ACACGCGA | 0.461 |
| ATAACGTG | 0.446 |
| AACGTACG | 0.297 |
| CACACGTC | 0.33 |
| CACGCCAC | 0.481 |
| GCGTACGC | 0.402 |
| GAGGAAAA | 0.152 |
| ACACGTTA | 0.482 |
| TATACGCA | 0.311 |
| AGCGTAAG | 0.191 |

| Sequence | binding signal [E-score] |
| --- | --- |
| CACGCTTC | 0.37 |
| CACGCATC | 0.396 |
| ATGCCGTG | 0.417 |
| GTACGCCA | 0.379 |
| CACGTCAC | 0.445 |
| TGCGTGAA | 0.325 |
| AAGGGAAA | 0.195 |
| ACGCTAAC | 0.43 |
| ATTGCTTA | 0.273 |
| AAAGCAAC | 0.268 |
| TTAAGCAA | 0.357 |
| ACGTAAAC | 0.397 |
| ACGCAAGC | 0.466 |
| ACACGCAT | 0.462 |
| ATGTCGTG | 0.267 |
| TCACGGAA | 0.363 |
| ATTTCGTG | 0.389 |
| ACGGAACA | 0.224 |
| AGAGGAAA | 0.115 |

Molecular target: GST-NTL6(1-168) (Arabidopsis thaliana, UniProt Q9SCK6 1-168)
Sequence (Q9SCK6 1-168): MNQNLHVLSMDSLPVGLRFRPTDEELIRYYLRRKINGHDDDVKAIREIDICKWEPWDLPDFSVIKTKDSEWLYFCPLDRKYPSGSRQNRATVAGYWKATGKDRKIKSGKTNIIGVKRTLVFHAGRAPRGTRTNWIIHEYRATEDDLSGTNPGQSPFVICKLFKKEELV
Assay: as above
Conditions: protein: recombinant; tags: GST; chain copies: 2; dsDNA, one strand shown
Summary of the method: as §1

| Sequence | binding signal [E-score] |
| --- | --- |
| TAAAGCAA | 0.134 |
| AAGCAACA | 0.333 |
| ACACGCGA | 0.125 |
| GAGGAAAA | 0.188 |
| AGCGTAAG | 0.0608 |
| AAGGGAAA | 0.166 |
| ATTGCTTA | 0.423 |
| AAAGCAAC | 0.0839 |
| TTAAGCAA | 0.471 |
| AGAGGAAA | 0.126 |

Molecular target: T2, GST-ANAC019 NAC domain (Arabidopsis thaliana, UniProt Q9C932 14-162)
T2 sequence: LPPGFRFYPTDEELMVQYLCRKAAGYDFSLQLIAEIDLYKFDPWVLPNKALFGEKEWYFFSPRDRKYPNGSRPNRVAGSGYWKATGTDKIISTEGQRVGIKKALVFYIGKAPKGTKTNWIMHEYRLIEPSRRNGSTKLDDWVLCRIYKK
Assay: as above
Conditions: protein: recombinant; tags: GST; chain copies: 2; dsDNA, one strand shown
Summary of the method: as §1

| Sequence | binding signal [E-score] |
| --- | --- |
| TGCACGCA | 0.355 |
| CGACACGC | 0.246 |
| TACACGTA | 0.286 |
| ATGGCGTG | 0.196 |
| ACGTCACC | 0.308 |
| ACGTTAAC | 0.257 |
| ATACACGC | 0.19 |
| GACGTGTA | 0.354 |
| ATAACGTG | 0.0978 |
| AACGTACG | 0.122 |
| CACACGTC | 0.214 |
| CACGCCAC | 0.33 |
| GCGTACGC | 0.287 |
| ACACGTTA | 0.165 |
| TATACGCA | 0.232 |
| CACGCTTC | 0.184 |
| CACGCATC | 0.334 |
| ATGCCGTG | 0.453 |
| GTACGCCA | 0.139 |
| CACGTCAC | 0.4 |
| TGCGTGAA | 0.327 |
| ACGCTAAC | 0.143 |
| ACGTAAAC | 0.427 |
| ACGCAAGC | 0.35 |
| ACACGCAT | 0.346 |
| ATGTCGTG | 0.419 |
| TCACGGAA | 0.465 |
| ATTTCGTG | 0.174 |
| ACGGAACA | 0.418 |

Molecular target: T3, GST-ANAC055(1-171) (Arabidopsis thaliana, UniProt Q9LDY8 1-171)
T3 sequence: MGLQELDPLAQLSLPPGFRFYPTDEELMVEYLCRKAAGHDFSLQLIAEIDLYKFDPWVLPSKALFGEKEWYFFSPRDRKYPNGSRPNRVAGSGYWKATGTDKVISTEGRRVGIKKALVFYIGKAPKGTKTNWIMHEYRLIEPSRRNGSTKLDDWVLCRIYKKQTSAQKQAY
Assay: as above
Conditions: protein: recombinant; tags: GST; chain copies: 2; dsDNA, one strand shown
Summary of the method: as §1

| Sequence | binding signal [E-score] |
| --- | --- |
| TGCACGCA | 0.255 |
| CGACACGC | 0.131 |
| TACACGTA | 0.361 |
| ATGGCGTG | 0.138 |
| ACGTCACC | 0.32 |
| AAGCAACA | 0.134 |
| ACGTTAAC | 0.228 |
| ATACACGC | 0.185 |
| GACGTGTA | 0.341 |
| ATAACGTG | 0.143 |
| AACGTACG | 0.207 |
| CACACGTC | 0.221 |
| CACGCCAC | 0.268 |
| GCGTACGC | 0.265 |
| ACACGTTA | 0.3 |
| TATACGCA | 0.32 |
| AGCGTAAG | 0.0588 |

| Sequence | binding signal [E-score] |
| --- | --- |
| CACGCTTC | 0.165 |
| CACGCATC | 0.291 |
| ATGCCGTG | 0.418 |
| GTACGCCA | 0.153 |
| CACGTCAC | 0.396 |
| TGCGTGAA | 0.258 |
| ACGCTAAC | 0.0694 |
| AAAGCAAC | 0.0548 |
| TTAAGCAA | 0.133 |
| ACGTAAAC | 0.355 |
| ACGCAAGC | 0.295 |
| ACACGCAT | 0.335 |
| ATGTCGTG | 0.371 |
| TCACGGAA | 0.432 |
| ATTTCGTG | 0.22 |
| ACGGAACA | 0.418 |

Molecular target: T4, GST-ATAF1 NAC domain (Arabidopsis thaliana, UniProt Q39013 7-158)
T4 sequence: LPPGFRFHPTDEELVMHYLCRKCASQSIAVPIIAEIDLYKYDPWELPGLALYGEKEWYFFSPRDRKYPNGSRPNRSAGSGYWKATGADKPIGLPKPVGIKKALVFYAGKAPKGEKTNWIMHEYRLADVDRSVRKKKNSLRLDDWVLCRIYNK
Assay: as above
Conditions: protein: recombinant; tags: GST; chain copies: 2; dsDNA, one strand shown
Summary of the method: as §1

| Sequence | binding signal [E-score] |
| --- | --- |
| TGCACGCA | 0.128 |
| CGACACGC | 0.188 |
| TACACGTA | 0.322 |
| ATGGCGTG | 0.17 |
| ACGTCACC | 0.311 |
| AAGCAACA | 0.0645 |
| ACGTTAAC | 0.227 |
| ATACACGC | 0.21 |
| GACGTGTA | 0.291 |
| ATAACGTG | 0.142 |
| AACGTACG | 0.326 |
| CACACGTC | 0.248 |
| CACGCCAC | 0.293 |
| GCGTACGC | 0.16 |
| GAGGAAAA | 0.1 |
| ACACGTTA | 0.35 |
| TATACGCA | 0.231 |
| AGCGTAAG | 0.0897 |

| Sequence | binding signal [E-score] |
| --- | --- |
| CACGCTTC | 0.212 |
| CACGCATC | 0.235 |
| ATGCCGTG | 0.35 |
| GTACGCCA | 0.121 |
| CACGTCAC | 0.374 |
| TGCGTGAA | 0.234 |
| AAGGGAAA | 0.166 |
| ACGCTAAC | 0.142 |
| TTAAGCAA | 0.133 |
| ACGTAAAC | 0.321 |
| ACGCAAGC | 0.148 |
| ACACGCAT | 0.292 |
| ATGTCGTG | 0.289 |
| TCACGGAA | 0.332 |
| ATTTCGTG | 0.154 |
| ACGGAACA | 0.304 |
| AGAGGAAA | 0.0666 |

Molecular target: T5, GST-ANAC092(1-285) full length (Arabidopsis thaliana, UniProt Q9FKA0 1-285)
T5 sequence: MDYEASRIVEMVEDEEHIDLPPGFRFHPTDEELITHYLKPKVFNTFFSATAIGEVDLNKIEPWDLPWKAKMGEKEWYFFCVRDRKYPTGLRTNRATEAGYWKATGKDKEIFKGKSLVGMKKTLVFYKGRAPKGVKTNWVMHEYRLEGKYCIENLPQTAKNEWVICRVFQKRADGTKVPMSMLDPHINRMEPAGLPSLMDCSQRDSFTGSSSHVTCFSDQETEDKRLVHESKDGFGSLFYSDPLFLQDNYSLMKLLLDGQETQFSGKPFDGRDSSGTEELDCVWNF
Assay: as above
Conditions: protein: recombinant; tags: GST; chain copies: 2; dsDNA, one strand shown
Summary of the method: as §1

| Sequence | binding signal [E-score] |
| --- | --- |
| TAAAGCAA | 0.293 |
| TGCACGCA | 0.458 |
| CGACACGC | 0.403 |
| TACACGTA | 0.411 |
| ATGGCGTG | 0.456 |
| ACGTCACC | 0.463 |
| AAGCAACA | 0.405 |
| ACGTTAAC | 0.438 |
| ATACACGC | 0.423 |
| GACGTGTA | 0.437 |
| ACACGCGA | 0.478 |
| ATAACGTG | 0.447 |
| AACGTACG | 0.403 |
| CACACGTC | 0.405 |
| CACGCCAC | 0.488 |
| GCGTACGC | 0.418 |
| GAGGAAAA | 0.152 |
| ACACGTTA | 0.485 |
| TATACGCA | 0.4 |
| AGCGTAAG | 0.312 |

| Sequence | binding signal [E-score] |
| --- | --- |
| CACGCTTC | 0.437 |
| CACGCATC | 0.44 |
| ATGCCGTG | 0.443 |
| GTACGCCA | 0.45 |
| CACGTCAC | 0.464 |
| TGCGTGAA | 0.414 |
| AAGGGAAA | 0.0848 |
| ACGCTAAC | 0.457 |
| ATTGCTTA | 0.319 |
| AAAGCAAC | 0.373 |
| TTAAGCAA | 0.356 |
| ACGTAAAC | 0.43 |
| ACGCAAGC | 0.478 |
| ACACGCAT | 0.468 |
| ATGTCGTG | 0.336 |
| TCACGGAA | 0.381 |
| ATTTCGTG | 0.422 |
| ACGGAACA | 0.289 |
| AGAGGAAA | 0.0695 |
